# Measured values as given in PubChem BioAssay (NCI).
# Compounds without any hit were thinned out: in the full panel of roughly 83,000, 20% have a hit.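 Interpretation: 100, growth as untreated; towards 0, rising growth inhibition; 0, no net growth; 0 to -100, cell death. Compounds scoring below 10 were considered active.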 Unmarked numbers belong to inactive results. Active and inactive are the calls of the source.
# What was measured:
# Test in all cases: NCI-60 one-dose screen, 48 h (100 = growth as untreated, 0 = no growth, -100 = all killed)
# Conditions in all cases: 10 µM
# SR leukemia = tested on: SR leukemia
# RPMI-8226 leukemia = tested on: RPMI-8226 leukemia
# OVCAR-8 ovarian = tested on: OVCAR-8 ovarian
# OVCAR-5 ovarian = tested on: OVCAR-5 ovarian
# OVCAR-4 ovarian = tested on: OVCAR-4 ovarian
# SK-OV-3 ovarian = tested on: SK-OV-3 ovarian
# IGROV1 ovarian = tested on: IGROV1 ovarian
# HS 578T breast = tested on: HS 578T breast
# NCI/ADR-RES ovarian = tested on: NCI/ADR-RES ovarian
# OVCAR-3 ovarian = tested on: OVCAR-3 ovarian
SMILES,growth (SR leukemia),growth (RPMI-8226 leukemia),growth (OVCAR-8 ovarian),growth (OVCAR-5 ovarian),growth (OVCAR-4 ovarian),growth (SK-OV-3 ovarian),growth (IGROV1 ovarian),growth (HS 578T breast),growth (NCI/ADR-RES ovarian),growth (OVCAR-3 ovarian)
C#CCOc1c(OC)cc(C(=O)/C(C)=C/c2cccc(N=[N+]=[N-])c2)cc1OC,28.7%,43.7%,28.6%,42.9%,55.9%,32.1%,33.2%,46%,13.6%,–
COc1cc(/C=C/c2cc(/C=C/c3ccc(O)c(OC)c3)n(C(=O)Nc3ccccc3Cl)n2)ccc1O,-17.7% (active),-22.3% (active),1.5% (active),13.2%,6.59% (active),-33.3% (active),-6.58% (active),-4.71% (active),20.8%,–
COc1ccc(Cl)cc1Nc1nc(C(F)(F)F)ccc1C(=O)N/N=C/c1cc(OC)c(OC)c(OC)c1,14.1%,23%,53.2%,62.4%,23.7%,34.9%,–,-11.3% (active),0.977% (active),10.2%
CC1C(=NC(=O)c2cnccn2)C(C)C(c2ccc(Cl)cc2)NC1c1ccncc1 (stereo not drawn),126%,69.1%,88.3%,103%,122%,94.4%,–,125%,90.3%,113%
C=CCNCCN1C(=O)c2ccc3c4c(ccc(c24)C1=O)C(=O)N(CCNCC=C)C3=O,-8.69% (active),13.5%,-24% (active),-52% (active),-97.5% (active),-38.6% (active),–,1.35% (active),-12.9% (active),-22.5% (active)
CN(C)CCOc1ccc(-c2nc3sccn3c2-c2ccnc(S(C)(=O)=O)n2)cc1,109%,89.6%,106%,107%,95.9%,88.6%,115%,101%,102%,–
O=C(Nc1ccc(OCc2nnc(-c3ccc(Cl)cc3)o2)c(F)c1)Nc1ccc(Cl)c(C(F)(F)F)c1,-15.4% (active),-22.2% (active),11.6%,26.6%,17.2%,35.2%,–,14.5%,7.99% (active),0.829% (active)
COc1ccc(/C=C2\CCCC3=C2N=C2SC(C)=CN2C3c2ccc(OC)cc2)cc1 (stereo not drawn),100%,71.2%,95.2%,105%,97%,101%,111%,91%,96.3%,–
Cc1ccc(C)c(COc2cc(NC(=O)c3ccc4c(c3)OCO4)ccc2N(C)S(C)(=O)=O)c1,13.2%,24.9%,24.9%,30.7%,29.7%,-21% (active),–,-32.9% (active),-5.26% (active),-20.6% (active)
CCN(CC)CCN1c2nc3ccccc3cc2Sc2cc3ccccc3nc21,-53% (active),-15.9% (active),7.3% (active),13.6%,15.8%,46%,–,12.4%,4.85% (active),27.1%
O=C1C=C(Nc2cccc(Br)c2)c2ccccc2C1=O,56.8%,63.1%,69.5%,73.1%,77.6%,25.7%,–,38.5%,71.1%,38.9%
O=C1CC(SC(=S)C2CCCC2=O)C(=O)N1 (stereo not drawn),89.9%,100%,96.3%,109%,106%,105%,–,104%,104%,109%
COc1cc(N)c2ncccc2c1SC,90.4%,100%,98.4%,101%,105%,108%,–,92.5%,99.1%,105%
COc1cc(NC(=O)C2=C(N3CCOCC3)/C(=C/c3ccc(Cl)cc3)CC2)cc(OC)c1OC,35.1%,33.2%,72.7%,103%,83.2%,114%,–,95.2%,72.5%,85.9%
O=S(=O)(O)c1cccc(Nc2ccc3ccccc3c2)c1,92%,95.5%,92.4%,106%,–,87.9%,84.4%,96.6%,97.4%,97.5%
CN1C(C(=O)Nc2ccccn2)=C(O)c2sc(Cl)cc2S1(=O)=O,96.1%,94.5%,95.9%,104%,–,104%,99.6%,98.5%,95.4%,105%
O=C(N/N=C/c1ccc(Cl)cc1)c1ccccc1Nc1cccc(C(F)(F)F)c1,45.7%,82%,80.3%,96.9%,–,84.9%,59.3%,61.7%,88.8%,60.3%
CN1C(=O)C2(Nc3cc(Cl)ccc3S2)c2cc(Cl)ccc21 (stereo not drawn),70.6%,80.4%,97.4%,107%,–,96.1%,102%,91.1%,93.6%,95.9%
Clc1ccc(C2=NN=C3C(Cc4ccccc4)=Nc4ccccc4N3C2)cc1,25.4%,49.4%,75.5%,90%,–,112%,83.8%,90.1%,74.4%,65.8%
CC(C)(C)c1ccc(S(=O)(=O)Oc2ccc(NC(=O)C3CCCCC3)cc2)cc1,42.6%,13.6%,51%,85.1%,47.5%,–,76.3%,81.4%,29.8%,40.7%
CCOC(=O)/C(=C(\C)N)C1CC(=O)NC1=O (stereo not drawn),102%,101%,99.7%,102%,–,107%,118%,97.5%,92.8%,109%
COc1cc(-c2nc3ccccc3o2)cc(CN2CCCCC2)c1O,31.7%,45.1%,71.1%,110%,–,118%,82.1%,60.3%,79.7%,59%
Nc1nc(Cn2c(-c3nonc3N)nc3ccccc32)nc(N2CCCCC2)n1,58.9%,68%,93.2%,109%,107%,79.1%,–,97.2%,83.3%,–
Cc1cccc(N=Cc2ccccc2O)c1C,111%,96.9%,98.2%,108%,–,108%,115%,101%,101%,113%
O=S(=O)(Oc1ccc(-c2ccc3sccc3c2)cc1)c1ccccc1,105%,107%,106%,97.3%,–,107%,107%,108%,103%,110%
COc1cc2cc(Oc3ccc(NC(=O)Nc4ccc(C(F)(F)F)cc4)cc3)c(C)nc2cc1OC,59.6%,52.7%,37.8%,92.9%,–,38.8%,71.9%,70.9%,64.1%,–
c1ccc(CCCCc2ccc3ccccc3n2)cc1,99.7%,103%,101%,97.9%,111%,–,100%,98.7%,102%,–
CC(=O)O[C@@]12CO[C@@H]1C[C@H](O)[C@@]1(C)C(=O)[C@H](O)C3=C(C)[C@@H](OC(=O)[C@H](O)[C@@H](NC(=O)OC(C)(C)C)c4ccccc4)C[C@@](O)([C@@H](OC(=O)c4ccccc4)C12)C3(C)C (stereo partly drawn),11.1%,25.4%,38.4%,40.1%,–,47.3%,39.2%,12.3%,-21.2% (active),7.26% (active)
CCOC(=O)C1C(C(=O)OCC)C2C(=O)C3C(C(=O)OCC)C(C(=O)OCC)C3C(=O)C12 (stereo not drawn),117%,101%,104%,108%,–,109%,118%,108%,56%,114%
